Screens: PubChem BioAssay, National Center for Advancing Translational Sciences (NCATS)
Rows were chosen to be rich in hits. Some 0.35% of all compounds tested hit in one or more screens of this group.
Epigenetic reg – derepresses silenced GFP reporter in murine cells; murine LDR cells, GFP reporter derepression, 30 h; Potency, µM (top dose mostly 53.9 µM), inactives show at the highest dose GFP activation, most hits filed as activators; hit rate 0.2% among 280,000; note: % of control where 0% means no effect; nearly all actives have a fitted effect of over 60% in size
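Reporter derepression read as number of fluorescent GFP-positive objects, 20-120 um in size, counted by laser-scanning cytometer. Mouse LDR line with an epigenetically silenced CMV-GFP locus; compound incubation 30 h, 37 C.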
GRP78 ERSR act – ER stress response induction in glioma; U87-MG GRP78 promoter luciferase reporter, 16 h; hit rate 0.02% among 420,000; Potency, µM, inactives show at the top dose activation, actives largely listed as activators; note: series mostly up to about 76 µM; % of control where 0% means no effect; nearly all actives have a fitted effect of over 35% in size
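ERSR induction read as luciferase luminescence (Bright-Glo, 10 min at room temperature) in stably transfected human U87-MG glioma cells exposed to compounds for 16 h, using GRP78 as sensor.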
Vif-APOBEC3G blk – blocks the Vif interaction with human APOBEC3G. Potency, µM (doses to about 46.1 µM), without a hit: top-dose activity, negative = active, hits mostly inhibitors. hit rate 0.076% among 410,000. AID 602310. Q9HC16. HeLa A3G-eYFP + Vif (tagged APOBEC3G with the HIV-1 protein that degrades it), YFP fluorescence, overnight; note: % is set by controls: 0 for no effect and ±100 for the full control effect; nearly all actives have a fitted effect of over 60% in size
Target sequence (Q9HC16 whole entry, looked up): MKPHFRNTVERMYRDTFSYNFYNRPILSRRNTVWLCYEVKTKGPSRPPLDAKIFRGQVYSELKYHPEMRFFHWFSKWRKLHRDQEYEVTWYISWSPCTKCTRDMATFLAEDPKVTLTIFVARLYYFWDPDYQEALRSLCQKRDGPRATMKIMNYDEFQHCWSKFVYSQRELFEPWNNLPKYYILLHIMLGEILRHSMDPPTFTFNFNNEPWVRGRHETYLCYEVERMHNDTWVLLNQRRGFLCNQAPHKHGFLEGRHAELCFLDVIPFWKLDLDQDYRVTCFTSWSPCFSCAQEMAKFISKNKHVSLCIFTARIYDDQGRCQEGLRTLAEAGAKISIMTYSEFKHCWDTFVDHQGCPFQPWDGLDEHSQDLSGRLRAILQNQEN
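Read-out is eYFP fluorescence (Ex 488/Em 500-530) from Vif-expressing HeLa A3G-eYFP cells; more signal means A3G escaped Vif-mediated degradation. Cells plated overnight, compound pinned in, incubated overnight at 37 deg C.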
Vif-APOBEC3F blk – blocks the Vif interaction with APOBEC3F; hit rate 0.2% among 390,000; Potency, µM (series often up to 46.1 µM), inactives show top-dose activity, negative = active; HeLa A3F-eYFP + Vif (tagged APOBEC3F with the HIV-1 protein that degrades it), YFP fluorescence increase; note: % of control where 0% means no effect; nearly all actives have a fitted effect of over 65% in size
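Fluorescence increase (Ex 488/Em 500-530) after overnight compound treatment at 37 deg C flags inhibition of Vif-driven A3F-eYFP loss in stable HeLa A3F-eYFP/Vif cells seeded overnight beforehand.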
The depositor's hits bear a star; i = inactive; ? = inconclusive; . = no result given. Calls come from the whole dose curve; as a rule, active = well fitted curve in the direction sought with a large enough effect; inconclusive = small, poorly fitted or top-dose-only effect, or another doubt; inactive = no such curve, though single readings can be large; an effect the other way counts as inactive or inconclusive. Potency is the fitted concentration of half-maximal effect.

SMILES	Epigenetic reg	GRP78 ERSR act	Vif-APOBEC3G blk	Vif-APOBEC3F blk
CC[n+]1ccc(/C=C2\Sc3ccccc3N2CCCS(=O)(=O)[O-])c2ccccc21	2%	1%	?	3.5µM*
COc1ccc(NC(=O)c2sc3nc(C(F)(F)F)cc(C)c3c2N)cc1OC	14µM*	-4%	-14%	5.6µM*
O=c1[nH]c2ccccc2n2c(C(F)(F)F)nnc12	.	-3%	-26%	10µM*
CCOc1ccc2cc(-c3nnc(Nc4ccccc4F)s3)c(=O)oc2c1	3.5µM*	-1%	6%	?
N#Cc1cccc(NC(=O)CSc2ccc3c4c(cccc24)C(=O)c2ccccc2-3)c1	5µM*	-3%	2.8µM*	11µM*
COc1ccccc1N1CC(C)(C)C(=O)N(C(=O)c2ccc(Cl)cc2)C1=S	0%	19%	-8%	-7%
O=C(c1cc2cc(Cl)ccc2[nH]1)N1CCN(c2ccccn2)CC1	.	-6%	1%	-1%
CC(=O)N1c2c(cc(Br)cc2S(=O)(=O)NCC2COc3ccccc3O2)CC1C (centres undefined)	-1%	40µM*	-3%	-6%
COc1ccc(NC(=O)CSc2nc(N)c(C#N)cc2C#N)cc1	-1%	-2%	-1%	-15%
O=S1(=O)CCN(Cc2cccnc2)CC1	.	2%	0%	-6%
CCOC(=O)/C=c1\s/c(=C\c2ccccc2C)c(=O)n1CC(=O)NCc1ccc2c(c1)OCO2	?	-1%	?	?
O=C(NCc1ccccc1Cl)c1ccc2c(c1)NC(=O)C(CS(=O)(=O)Cc1ccc(Cl)cc1)N2 (centres undefined)	?	0%	-6%	-4%
COc1ccc(C2NN=C(c3c[nH]c4ccccc34)C2O)cc1 (centres undefined)	.	9%	?	22µM*
CCN(CC)c1ccc2cc(-c3nc4sc5c(c4c(=O)[nH]3)CCC(C(C)(C)C)C5)c(=O)oc2c1 (centres undefined)	1%	-2%	10µM*	?
COC(=O)C1C(O)=C(C(C)=Nc2cccc3ccccc23)C(=O)CC1(C)C (centres undefined)	-3%	-2%	4%	-1%
COc1ccc(C2c3ccc(O)cc3Oc3ncn4nc(-c5ccco5)nc4c32)cc1OC (centres undefined)	22µM*	-1%	-1%	-26%
O=C1/C(=C/c2ccc([N+](=O)[O-])cc2)Oc2cc(O)ccc21	.	-1%	-2%	22µM*
CCOc1ccc(C(=O)Nc2cc(-c3nc4ccccc4[nH]3)ccc2Cl)cc1[N+](=O)[O-]	2%	-13%	13µM*	-2%
COc1ccc(/C=C/CN2CCC(CO)(Cc3ccccc3Cl)CC2)cc1	1%	0%	1%	-28%
O=C(c1ccc2c(c1)CCN2S(=O)(=O)c1ccccc1)N1CCN(c2cccc(Cl)c2)CC1	-1%	-1%	-2%	4%
OCCCn1c(C2CCCN2c2nc(-c3ccc(F)cc3)cs2)nc2cc(Cl)c(N3CCCCC3)cc21 (centres undefined)	.	-2%	1%	25µM*
CCCCOc1ccc(CNC(=O)c2cnc3sc(N4CCC(C)CC4)nn3c2=O)cc1	-3%	1%	3%	1%
CCNc1nc(NC(C)C)nc(N(C#N)C(C)C(=O)N(CC)CC)n1 (centres undefined)	-1%	-2%	1%	4%
Cc1ccc2ccc3cc(C(=O)Nc4ccc(C)c(F)c4)nc3c2[nH]1	8%	?	13µM*	?
CCOC(=O)c1c(-c2ccc(OC)cc2)csc1/N=C/N(C)C	-1%	-3%	-19%	-9%
SMILES	Epigenetic reg	GRP78 ERSR act	Vif-APOBEC3G blk	Vif-APOBEC3F blk
Cc1noc(C)c1C(=O)OCC(=O)Nc1ccccc1SCC#N	.	0%	-19%	22µM*
O=C(O)c1ccccc1/C=N/Nc1ccc(S(=O)(=O)N2CCOCC2)cc1[N+](=O)[O-]	1%	7%	6.3µM*	0%
S=C(Nc1ccccc1)Nc1nccs1	13µM*	?	-22%	-21%
CCN1C(=S)SC(=O)C1=C1C=C(C)OC(C)=C1	1%	-1%	-1%	0%
N#CC(C(=O)NCc1ccccc1)c1nc2ccccc2nc1N1CCCC1 (centres undefined)	?	-3%	-1%	10µM*
O=C(Nc1ccccc1)Nc1cccc(Cl)c1Cl	0%	3%	-4%	-14%
COC(=O)c1c(-c2ccccc2Cl)noc1/C=C/N(C)C	22µM*	-3%	?	?
NS(=O)(=O)c1ccc(CCNc2ccn3nc(-c4cccc(C(F)(F)F)c4)cc3n2)cc1	.	-6%	-16%	.
N#CCSc1ccccc1NC(=O)COC(=O)CCNC(=O)c1ccc([N+](=O)[O-])cc1	.	1%	-15%	22µM*
Cc1cc(NC(=O)/C(C#N)=C\c2ccc(-c3ccc(SC(F)F)cc3)o2)n(-c2ccccc2)n1	.	-4%	?	10µM*
CC(=O)Oc1c(-c2ccc(Br)o2)oc2ccccc2c1=O	.	0%	-7%	13µM*
N#C/C(=C/c1ccc(N2CCCCC2)cc1)c1cccc(F)c1	2%	7%	-5%	7%
CCOC(=O)c1c(-c2ccc(OC)cc2)csc1/N=C/C1C(=O)CCCC1=O	?	13%	?	25µM*
CC(=O)NNC(=S)NC(=O)C(c1ccccc1)c1ccccc1	?	-8%	0%	-1%
N#Cc1cc2ccccc2nc1SCc1ccccn1	0%	3%	?	13µM*
CC(C)CC(=O)NC(=S)N(Cc1ccccc1)Cc1ccccc1	1%	-3%	-3%	25µM*
CN(/N=C/c1ccc(N(C)C)cc1)C1=NS(=O)(=O)c2ccccc21	.	-3%	4.5µM*	i
Cc1cc(C)c2c(c1)C1C=CCC1C(C(=O)O)N2 (centres undefined)	.	-4%	3%	.
CC(C)c1cccc(-c2ccc3c(c2)S(=O)(=O)c2cccc(C(=O)NCc4ccccc4Cl)c2C3=O)c1	.	-4%	0%	11µM*
COc1ccc(Nc2nc3ccccc3n3nnnc23)cc1	3%	3%	-5%	?
CCOc1cc(CNc2ccc(O)cc2)cc(Cl)c1OCc1ccccc1	1%	13µM*	?	3%
CCOC(=O)c1ccc(N2CCN(c3ccccc3OC)CC2)c(NC(=O)Nc2ccc(CC)cc2)c1	12%	0%	7%	0%
CCC(=O)NC(c1ccccc1OC)c1ccc2cccnc2c1O (centres undefined)	3.5µM*	?	-6%	0%
CCOC(=O)c1cc2c(=O)n3ccccc3nc2n(CC(C)C)c1=NC(=O)COc1ccc(Cl)cc1	-4%	-2%	-2%	-9%
OCCCn1c(C2CCCN2c2nc(-c3ccc(Cl)cc3)cs2)nc2cc(Cl)c(N3CCCCC3)cc21 (centres undefined)	.	0%	-6%	?
CC(=O)c1cccc(NC(=S)N2CCc3ccccc32)c1	.	6%	4%	0%
COc1ccc(/C=C/C(=O)O)cc1S(=O)(=O)NCc1cccnc1	.	-5%	1%	?
Cc1cccc2sc(N(CCN(C)C)C(=O)C3CCN(S(=O)(=O)c4cccs4)CC3)nc12	.	-3%	3%	-9%
COc1ccc(-n2c(O)c(C=Nc3ccccc3)c3ccccc3c2=O)cc1	5%	-2%	-1%	-8%
